# From ChEMBL document CHEMBL3988442, “University of Dundee, Small-Polar-MMV Screening Library” (2021)
# In all, about 48,000 compounds went through this assay and about 13,000 (27%) showed an effect of 50% or more. Some of the results follow.
# Tested on: Wolbachia pipientis
# Test: Anti-Wolbachia Cell-Based Screen
# Assay type: functional
# Parameters: scale not given: in the data most compounds retested in dose-response had high values
# Conditions: 5 µM
row,Compound,Percent Effect [%]
1,Cc1nc[nH]c1-c1c(-c2ccccc2)ncn1C1CCNC1 (configuration not stated),7.819
2,CS(=O)(=O)N1CCCC12CCCN(C(=O)c1ccncc1)C2 (configuration not stated),-13.2
3,Cc1cc(N2CCC(Cc3ccncc3)C2)ncn1 (configuration not stated),95.84
4,CN(C)CCN(C)C(=O)Cn1cccc2cc(-c3ccc(F)cc3)nc1-2,149.6
5,O=C(C1CCOCC1)N1C[C@@H]2[C@@H](C1)OCC(=O)N2Cc1ccncc1.O=C(O)C(F)(F)F,-1.521
6,CNC(=O)CN(C)c1nc(-c2ccncc2)nc2c1CCN(C(C)=O)C2,-5.976
7,O=C(N[C@@H]1CN(c2ncc(F)cn2)[C@@H]2COC[C@@H]21)c1cscn1,-1.705
8,Cc1cnn(CC2CCCCN2Cc2nnc(-c3ccco3)o2)c1 (configuration not stated),2.932
9,O=C(NCc1cccs1)[C@]12COC[C@H]1CN(c1ncccn1)C2.O=C(O)C(F)(F)F,-12.11
10,Cn1nnc2c1CCN(S(C)(=O)=O)C2COCC1CC1 (configuration not stated),-21.64
11,CCN(Cc1ccc2cccc(O)c2n1)CC1CCCO1 (configuration not stated),12.41
12,Cc1ccc(CN2CCc3c(C(=O)N(C)C)nn(C)c3C2)s1.O=C(O)C(F)(F)F,-3.635
13,CN1C(=O)CC[C@@H]2[C@H]1CCN2S(=O)(=O)c1cccs1,-22.4
14,CCc1nc2c(NCC3COc4c(cccc4OC)C3)ncnc2o1 (configuration not stated),-3.271
15,COCCC(=O)NCc1ccc(-c2ccccc2C(=O)O)cn1,105.5
16,CCn1nc2c(cc1=O)CN(CC(=O)Nc1cc(C(C)C)no1)CC2,-9.725
17,CCn1nc(C)c(CNC(=O)NCC(C)(O)c2ccco2)c1C (configuration not stated),-13.65
18,CC(C(=O)N1CCC(Nc2cccnn2)CC1)n1ccnc1 (configuration not stated),3.754
19,O=C(C[S+]([O-])Cc1ccc(F)cc1)N1CCc2sccc2C1 (configuration not stated),1.066
20,CC(C)(C)C(=O)N1CCC(COCc2ccccc2)C1 (configuration not stated),14.31
21,CCCc1cc(N2CCC(NC3CCS(=O)(=O)C3)CC2)nc(C)n1 (configuration not stated),-13.12
22,CCCN(C(=O)c1csnn1)C1CCCN(Cc2ccccc2)C1 (configuration not stated),2.292
23,O=c1[nH]nc2c(N3CCOCC3)nccn12,105.6
24,Cc1cnc(CN2CCCC(c3cc(C(N)=O)[nH]n3)C2)cn1 (configuration not stated),0.6166

row,Compound,Percent Effect [%]
1,Cc1noc(C)c1CCC(=O)N(C)C(C)c1cccs1 (configuration not stated),-6.492
2,COc1c(NC(=O)C(C)CCOc2ccccc2)c(C)nn1C (configuration not stated),-7.796
3,CCCn1cc2c(C(F)F)cc(SCC(=O)O)nc2n1,93.6
4,Cc1nc(-c2cccc(N3CCC(NC4CCSC4)CC3)c2)cs1 (configuration not stated),-11.84
5,CNC(=O)NC(=O)CSc1ccc2c(c1)CCC2,-2.658
6,COCCOCC(=O)NC(C#N)c1ccccc1C (configuration not stated),-6.044
7,CS(=O)(=O)NCc1ccc(C(=O)NCc2ccc3c(c2)CCC3)o1,9.511
8,O=C(Nc1cccnc1)C1=Cc2ccccc2OC1,18.82
9,Cc1nc(CN2CCN(C(=O)c3ccn(C)c(=O)c3)CC2)cs1,11.68
10,Cc1ccc(N2CC[C@H]3O[C@H](C(=O)N4CCCCO4)CC[C@H]32)nn1.O=C(O)C(F)(F)F,105.7
11,COc1ccc(NC(=O)N2CCCC(CO)C2)c(C)c1 (configuration not stated),-14.28
12,COc1cccc(CN2CCCC3(CCN(C(CO)CO)C3)C2)c1 (configuration not stated),-0.6359
13,O=C1CCC2(CCCN(C(=O)C3CCCC3)C2)CN1CCc1c[nH]cn1 (configuration not stated),-4.42
14,O=C(Cc1ccc(F)cc1Cl)N1CC[C@H](CO)[C@@H](O)C1,3.077
15,Cc1nc(CC(=O)N2CCN(c3ccc(N(C)C)cc3)CC2)cs1,-7.561
16,OC1COCCN(Cc2cccc(N3CCOCC3)c2)C1 (configuration not stated),-7.923
17,COc1ccc(CN(C)c2nccc(-c3cn(C)nc3C)n2)cc1,-45.72
18,CC(=O)N1CC[C@H]2OCC[C@@H](C(=O)N3CCCCO3)[C@@H]2C1,7.512
19,Cc1cc2ncc(CN(C)C)c(C3CCN(C)CC3)n2n1,76.44
20,CC(C)N(C)Cc1cnc2n1CCN(Cc1cccc(C#N)c1)C2,113.4
21,CC(C)CN1C(=O)CO[C@@H]2CN(C(=O)NC(C)C)C[C@H]21,-9.204
22,COc1c(CNCc2cccc(Cn3cccn3)c2)c(C)nn1C,134.9
23,Nc1nc(CNc2ncnc3c2CCN(Cc2ccoc2)CC3)cs1,-10.72
24,COCCNc1nc(-c2ccc(S(=O)(=O)N3CCCCCC3)cc2)cs1,-3.577

row,Compound,Percent Effect [%]
1,Cc1nc(CN2CCCC(NCc3ccc(Cl)s3)C2)no1 (configuration not stated),105.2
2,NCC(=O)N1CCC(c2cncc(Oc3cccnc3)n2)CC1,115.4
3,COc1cccc(CN(C)C(=O)CN2CCN(c3nccs3)CC2)c1,7.332
4,Cc1[nH]c2ccccc2c1-c1ccnc(N[C@@H](CO)C(C)C)n1,99.82
5,Cc1nc2c(c(NC(C)c3nnn[nH]3)n1)Cc1ccccc1OC2 (configuration not stated),97.46
6,Cc1nn(C)c2nc(N(Cc3ccncc3)CC3CCCO3)sc12 (configuration not stated),-11.41
7,Cc1ccccc1-c1noc(-c2ccc(N(C)C3CCOCC3)nc2)n1,1.469
8,Cn1cccc1C(CNC(=O)COc1ccc(Cl)cc1Cl)N1CCCC1 (configuration not stated),-0.05475
9,NCc1cnn(-c2ccccc2C(=O)NCCCn2ccnc2)c1,-6.38
10,CCCc1nc(C(=O)N2CCCn3nc(CCC(=O)O)cc3C2)cs1,-10.82
11,CC(C)(C)n1nnnc1CN(Cc1ccccc1)Cc1ccccc1Cl,144.9
12,Cc1ncsc1C(=O)NCCn1nc2ccccn2c1=O,-10.37
13,COc1ccc(CN2C[C@@H](F)[C@@H](OCc3nc4cnccc4[nH]3)C2)cn1,-7.55
14,CC(C)C(=O)N1CCC(C)(c2cc[nH]n2)CC1,145.9
15,CCCc1nc(C)c(C(=O)NS(=O)(=O)c2cccnc2)s1,-11.93
16,O=C(c1coc(-c2ccccc2)n1)N1CCS(=O)(=O)CC1,-26.15
17,CCc1nc(NC2CCCN(C(=O)C3CC3)C2)c2cnn(C)c2n1 (configuration not stated),100.4
18,O=c1cc(N2CCCC2)cnn1CC(F)F,95.3
19,NC(=O)c1csc(C(=O)N2CCCC(n3ccnc3)C2)c1 (configuration not stated),4.502
20,CC(C)NC(=O)N1CC[C@@H]2CN(Cc3cccc(Cl)c3)S(=O)(=O)[C@@H]2CC1,-12.85
21,O=c1c2ccccc2nc2n1CCN(Cc1cccs1)CC2,-4.199
22,OCC1(CC2CCCCO2)CCN(c2cnc3ccccc3n2)CC1 (configuration not stated),-13.06
23,CCc1noc(CNc2ccc(CC(=O)N3CCSCC3)cc2)n1,21.21
24,Cc1cnc(N2CC[C@@H]3O[C@@H](COCc4ccccn4)CC[C@@H]32)nc1.O=C(O)C(F)(F)F.O=C(O)C(F)(F)F,7.451
